Among all 310,000 compounds or so, about 14,000 (4.5%) showed an effect of 50% or more. The effect is printed as a negative number. The full list was thinned out, with strong results kept by preference.
Target: human ether-à-go-go-related gene (hERG) potassium channel (human, UniProt Q12809)
Test: primary screen, population patch clamp on CHO cells stably expressing hERG; higher = less effect of the substance
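Further: peak tail current of the secondary pulse compared with the same well before compound.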

human ether-à-go-go-related gene (hERG) potassium channel, sequence (Q12809 whole entry, looked up): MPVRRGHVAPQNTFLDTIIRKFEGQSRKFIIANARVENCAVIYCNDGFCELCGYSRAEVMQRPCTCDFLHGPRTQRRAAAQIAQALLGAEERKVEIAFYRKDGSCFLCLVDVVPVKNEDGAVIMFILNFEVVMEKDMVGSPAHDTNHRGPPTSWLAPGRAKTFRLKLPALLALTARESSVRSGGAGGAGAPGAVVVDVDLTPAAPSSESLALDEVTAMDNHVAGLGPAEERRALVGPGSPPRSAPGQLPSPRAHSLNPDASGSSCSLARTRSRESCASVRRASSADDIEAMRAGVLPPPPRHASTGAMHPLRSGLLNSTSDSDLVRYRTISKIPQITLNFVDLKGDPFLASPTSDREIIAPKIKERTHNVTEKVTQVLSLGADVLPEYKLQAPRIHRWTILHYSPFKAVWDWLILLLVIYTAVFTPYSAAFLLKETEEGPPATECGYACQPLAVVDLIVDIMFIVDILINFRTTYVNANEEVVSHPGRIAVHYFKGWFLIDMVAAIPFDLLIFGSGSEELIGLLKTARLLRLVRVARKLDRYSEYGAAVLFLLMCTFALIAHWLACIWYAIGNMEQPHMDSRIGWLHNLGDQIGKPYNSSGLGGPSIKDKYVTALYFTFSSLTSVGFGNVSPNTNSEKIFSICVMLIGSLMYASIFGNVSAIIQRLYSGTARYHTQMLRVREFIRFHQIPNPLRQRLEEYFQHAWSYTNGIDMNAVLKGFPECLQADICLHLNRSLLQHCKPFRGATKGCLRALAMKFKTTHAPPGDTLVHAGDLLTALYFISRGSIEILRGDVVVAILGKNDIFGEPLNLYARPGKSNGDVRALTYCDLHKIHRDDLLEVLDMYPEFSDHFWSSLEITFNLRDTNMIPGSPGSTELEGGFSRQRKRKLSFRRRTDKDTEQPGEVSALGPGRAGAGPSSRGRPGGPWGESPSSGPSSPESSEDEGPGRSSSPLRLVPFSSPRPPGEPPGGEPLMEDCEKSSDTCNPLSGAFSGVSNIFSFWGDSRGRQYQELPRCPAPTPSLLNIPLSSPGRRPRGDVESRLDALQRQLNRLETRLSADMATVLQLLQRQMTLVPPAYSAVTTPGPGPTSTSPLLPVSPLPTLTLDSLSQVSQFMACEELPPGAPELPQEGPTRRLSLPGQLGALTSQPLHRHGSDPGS

Point of comparison: COC(=O)c1c(C(=O)OC)c(-c2ccc(F)cc2)n2c1CS(=O)C2 (stereo not shown), “hERG current change (%, negative = inhibition) at 10uM” value 26.7%. Against it:
- CCCCCN(C(=O)CCC(=O)OCC(=O)N(CC#N)c1ccccc1)c1c(N)n(CCCC)c(=O)[nH]c1=O — lower, -0.196%
- COc1ccc(NC(=O)C(OC(=O)c2cnccn2)c2ccccc2)cc1Cl (stereo not shown) — lower, 24.7%
- Cc1ccc(S(=O)(=O)N2CCN(Cc3csc(C)n3)CC2)cc1 — lower, 6.87%
- O=[N+]([O-])c1ccc(-c2nn(-c3ccccc3)cc2/C=N/n2c(-c3ccncc3)n[nH]c2=S)cc1 — lower, 19.4%
- CN1CCN(C(=O)c2cc3ccccc3[nH]2)CC1 — lower, -3.26%
- CCN(CC)c1ccc(/C=C(/C#N)C(=O)NCc2ccccc2)o1 — lower, 2.6%
- CCOc1ccc(N2C(=O)CC(N(O)c3ccccc3)C2=O)cc1 (stereo not shown) — lower, 2.96%
- OCC[C@H]1C[C@H](O)[C@@H](O)[C@]2(CCCc3ccccc3O2)O1 — lower, 0.151%
- COCCNC(=O)CN1CCN(S(=O)(=O)c2ccc3c(c2)CCCC3)CC1 — lower, -7.28%
- COc1cc(N2C(=O)CC3(CCCC3)CC2=O)cc(OC)c1OC — lower, 4.04%
- CCOC(=O)C1(c2ccccc2)CCN(CCC(C#N)(c2ccccc2)c2ccccc2)CC1.Cl — lower, -25%
- CN1CCN(CCC(C#N)(c2ccccc2)c2ccccc2)CC1.Cl — lower, -62.9%
- N#CC(CCN1CCOCC1)(c1ccccc1)c1ccccc1 — lower, -20.8%
- O=C(NCc1ccc(Cl)cc1)NCC(F)(F)F — lower, 7%
- Cc1ccc(NC(=O)CS(=O)CC(=O)N(C2CCCC2)C(C)C(=O)NC2CCCCC2)cc1 (stereo not shown) — lower, -22.5%
- CCOC(=O)c1ccc2c(c1)nc(COc1ccc3ccccc3c1)n2CC — lower, 3.73%
- COc1ccc(-n2c(Cc3cccn3C)nnc2SCC(=O)Nc2ccccc2F)cc1 — lower, -53.7%
- COc1ccc(NC(=O)CSc2nnc(Cc3cccn3C)n2-c2ccc(OC)cc2)cc1 — lower, -21.2%
- COc1ccc(-n2c(Cc3cccn3C)nnc2SCC(=O)Nc2ccc(F)cc2F)cc1 — lower, -57.4%
- COc1ccc(NC(=O)CSc2nnc(Cc3cccn3C)n2-c2ccc(F)cc2)cc1 — lower, -21.7%
- COc1ccc(-n2c(Cc3cccn3C)nnc2SCC(=O)Nc2ccc(C)cc2)cc1 — lower, -26.4%
- COc1ccc(-n2c(Cc3cccn3C)nnc2SCC(=O)Nc2cc(Cl)ccc2OC)cc1 — lower, -97.9%
- COc1ccc(OC)c(NC(=O)CSc2nnc(Cc3cccn3C)n2-c2ccc(F)cc2)c1 — lower, -10.4%
- COc1ccc(-n2c(Cc3cccn3C)nnc2SCC(=O)Nc2cc(C)cc(C)c2)cc1 — lower, -52.4%
- COc1ccc(Cl)cc1NC(=O)CSc1nnc(Cc2cccn2C)n1-c1ccc(F)cc1 — lower, -34.6%
- Cn1cccc1Cc1nnc(SCC(=O)Nc2ccccc2F)n1-c1ccc(F)cc1 — lower, -17.4%
- COc1ccc(-n2c(Cc3cccn3C)nnc2SCC(=O)Nc2ccccc2OC)cc1 — lower, -38.5%
- Cn1cccc1Cc1nnc(SCC(=O)Nc2ccc(F)cc2F)n1-c1ccc(F)cc1 — lower, -40.9%
- COc1ccc(C2=NOC(C(=O)N3CCOCC3)C2)cc1OC (stereo not shown) — lower, 11.6%
- COCc1cc(C)nc(SCC(=O)Nc2cccc(C)c2)c1C#N — lower, 14.2%
- COC1=CC(=O)C(O)=C(CCCCCCC/C=C/CCCCCCCC2=C(O)C(=O)C=C(OC)C2=O)C1=O — lower, -3%
- CCOc1ccc(/C(CCC(=O)O)=N/NC(=S)NC(C)C)cc1 — lower, 14.1%
- CC1(C)NC(=O)N(CC(=O)O)C1=O — lower, 18%
- N/C(=N\OC(=O)c1ccc2ccccc2c1)c1ccccn1 — higher, 28.3%
- COC(=O)C1=C(C)N=c2s/c(=C/c3cccs3)c(=O)n2C1c1cccs1 (stereo not shown) — lower, -7.35%
- COC(=O)CN1C(=O)Nc2ccc(C)cc2C1c1ccccc1 (stereo not shown) — lower, 14.3%
- COc1ccccc1NC(=O)CSc1nnc(CNC(=O)COc2ccc(Cl)cc2)o1 — lower, -43.7%
- COc1ccc(OC)c(NC(=O)CSc2nnc(CNC(=O)COc3ccc(Cl)cc3)o2)c1 — lower, -60.1%
- COc1ccc(-n2c(Cc3cccn3C)nnc2SCC(=O)Nc2cccc(OC)c2)cc1 — lower, -23.4%
- COc1ccc(NC(=O)CSc2nnc(CNC(=O)COc3ccc(Cl)cc3)o2)c(OC)c1 — lower, -12.9%
- COc1ccc(Cl)cc1NC(=O)CSc1nnc(COc2ccccc2)n1N — lower, -5.96%
- COc1cc2c(cc1NC(=O)CSc1nnc(COc3ccc(Cl)cc3)n1C)oc1ccccc12 — lower, 6.05%
- COc1ccc(Cl)cc1NC(=O)CSc1nnc(COc2ccccc2)n1C — lower, -57.3%
- COc1ccc(-n2c(Cc3cccn3C)nnc2SCC(=O)Nc2cccc(F)c2)cc1 — lower, -54.3%
- COc1cccc(NC(=O)CSc2nnc(Cc3cccn3C)n2-c2ccc(F)cc2)c1 — lower, -15.5%
- CN(CCC#N)C(=O)COC(=O)c1ccccc1C(=O)c1ccc(Cl)c([N+](=O)[O-])c1 — lower, -0.749%
- CCOC(=O)CCC(=O)N1CCOCCOCCN(C(=O)CCC(=O)OCC)CCOCC1 — lower, -7.63%
- Cc1cc(C)c2nc(-c3ccccn3)cc(C(=O)Nc3cc(C)on3)c2c1 — lower, 10.4%
- COc1ccc(-n2nc(C(=O)NCC(=O)NC(C)C)c3ccccc3c2=O)cc1Cl — lower, 4.05%
- COC(=O)c1c(C(=O)OC)c(-c2ccc(OC)cc2)n2c1CS(=O)C2 (stereo not shown) — lower, 10.1%
- COC(=O)c1c(C(=O)OC)c(-c2ccc(C)cc2)n2c1CS(=O)C2 (stereo not shown) — lower, -53.8%

— paper PMC4336329 (PLoS ONE, 2015)
